Experimental data: PubChem BioAssay (NCATS)
Records with an inconclusive call do not appear. Activity calls are given as the source filed them. Unless noted, calls follow the shape of the full dose curve.

Key:
[1] = molecular target: Glucocorticoid receptor (Homo sapiens) (UniProt P04150); assay: qHTS assay for small molecule agonists of glucocorticoid receptor signaling (AID 588532; active = well fitted curve in the direction sought with a large enough effect in the signal ratio, with a control signal flat; the % refers to the signal ratio;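 also: 100% = dexamethasone at 0.1 µM and 0% = DMSO only wells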); conditions: HeLa MMTV-bla, beta-lactamase ratio, agonist, 18 h; active compounds read high; percent of dexamethasone control, DMSO zero
Summary of the method: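 MMTV-bla HeLa, beta-lactamase reporter; medium with 1% charcoal/dextran-stripped FBS; cpds up to 92 uM, 18 h, 37 C; CCF4 readout 460/530 nm; Hill fit → EC50, efficacy vs 0.1 uM dexamethasone = 100%.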

[2] = molecular target: Vitamin D3 receptor (Homo sapiens) (UniProt P11473); assay: qHTS assay for small molecule agonists of vitamin D receptor signaling (AID 588543); conditions: HEK293T VDR-UAS-bla, beta-lactamase ratio, 16 h; series mostly up to 76.8 µM;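 also: 0% = DMSO basal and 100% = reference agonist control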
Summary of the method: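 Measured: β-lactamase reporter activity (CCF4, 405 nm excitation, 460/530 nm emission) in HEK293T VDR-UAS-bla cells after 16 h compound exposure at 37 °C. Normalization against 50 nM 1α,25-dihydroxyvitamin D3 and DMSO; Hill-fit EC50.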

[3] = molecular target: Thyroid hormone receptor beta (Homo sapiens) (UniProt P10828); assay: qHTS assay for small molecule antagonists of thyroid hormone receptor beta signaling (AID 588547; active = well fitted inhibition curve with a large enough effect in the signal ratio, with a control signal flat, not every such curve was filed as active; the % refers to the signal ratio;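 also: cells stimulated with 0.4 nM T3 agonist during compound exposure; % is scaled to controls: 0 for no effect and ±100 for the full control effect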); conditions: TR-UAS-bla HEK293, beta-lactamase ratio, antagonist mode, 18 h
Summary of the method: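 TR-UAS-bla GripTite HEK293 cells in 2% charcoal/dextran FBS medium were preincubated 4 h at 37 C, given compound (0.59 nM to 92 uM) plus 0.4 nM T3 (final) for 18 h, then CCF4 for 2 h at RT; Hill fit gave IC50.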

[4] = qHTS assay for small molecule activators of the p53 signaling pathway (AID 651743; active = well fitted activation curve with a large enough effect in the signal ratio, not every such curve was filed as active; the % refers to the signal ratio; also: % of control where 0% means no effect); conditions: HCT-116 p53RE-bla, beta-lactamase FRET ratio, 16 h; activation: active compounds read high
Summary of the method: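 Here HCT-116 cells with an integrated p53-responsive beta-lactamase gene were incubated with compounds (16 hours, 37 C) after a 5-hour plating period; beta-lactamase activity was detected as fluorescence intensity via B/G FRET substrate.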

[5] = molecular target: Vitamin D3 receptor (Homo sapiens) (UniProt P11473); assay: qHTS assay for small molecule antagonists of vitamin D receptor signaling (AID 588541); conditions: HEK293T VDR-UAS-bla, beta-lactamase ratio, antagonist mode; series mostly up to 76.7 µM;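 also: receptor activated by calcitriol during compound treatment; % is scaled to controls: 0 for no effect and ±100 for the full control effect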
Summary of the method: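 VDR-UAS-bla HEK293T cells (2000/well, 2% charcoal-stripped FBS) were treated with titrated compounds plus 1-alpha,25-dihydroxyvitamin D3 (50 nM or 3 nM final) for 16 h at 37 C. CCF4 beta-lactamase fluorescence was read; Hill fits gave IC50.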

[6] = qHTS assay for small molecule agonists of the antioxidant response element (ARE) signaling pathway (AID 651741; active = well fitted activation curve with a large enough effect in the signal ratio; the % refers to the signal ratio; also: % of control where 0% means no effect); conditions: HepG2 ARE-bla reporter, beta-lactamase FRET ratio, 16 h; series mostly up to 96 µM
Summary of the method: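 Beta-lactamase reporter expression driven by the antioxidant response element in HepG2 cells was detected by fluorescence with LiveBLAzer B/G FRET substrate (2 h, room temperature) following 16 h compound treatment at 37 C.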

[7] = molecular target: Peroxisome proliferator-activated receptor gamma (Homo sapiens) (UniProt P37231); assay: qHTS assay for small molecule antagonists of peroxisome proliferator-activated receptor gamma signaling (AID 588537; active = well fitted inhibition curve with a large enough effect in the signal ratio, with a control signal flat, not every such curve was filed as active; the % refers to the signal ratio;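 also: reporter cells co-stimulated with 50 nM rosiglitazone agonist during compound treatment; % of control where 0% means no effect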); conditions: HEK293 PPARg-UAS-bla, beta-lactamase ratio, antagonist mode; series mostly up to 76.8 µM
Summary of the method: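 HEK293 cells, PPAR-gamma-UAS-bla, 3000/well. Pre-incubation 6-6.5 h, 37 C. Compound titration with rosiglitazone 50 nM final, 16 h. CCF4 dye, 2 h RT, dual-emission fluorescence.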

Vitamin D3 receptor (Homo sapiens), sequence (P11473 whole entry, looked up): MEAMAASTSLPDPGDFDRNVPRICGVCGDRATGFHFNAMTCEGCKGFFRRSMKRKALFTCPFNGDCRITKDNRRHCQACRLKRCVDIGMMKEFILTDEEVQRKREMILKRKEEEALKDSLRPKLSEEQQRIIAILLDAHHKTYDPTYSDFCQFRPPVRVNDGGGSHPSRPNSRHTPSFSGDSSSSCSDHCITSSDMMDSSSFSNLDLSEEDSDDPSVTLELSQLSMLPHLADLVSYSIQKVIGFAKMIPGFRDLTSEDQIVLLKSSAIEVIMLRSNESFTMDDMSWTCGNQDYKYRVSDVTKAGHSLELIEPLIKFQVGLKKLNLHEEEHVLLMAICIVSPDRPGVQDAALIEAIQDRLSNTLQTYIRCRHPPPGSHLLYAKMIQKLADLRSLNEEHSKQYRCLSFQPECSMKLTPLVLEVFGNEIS
Glucocorticoid receptor (Homo sapiens), sequence (P04150 whole entry, looked up): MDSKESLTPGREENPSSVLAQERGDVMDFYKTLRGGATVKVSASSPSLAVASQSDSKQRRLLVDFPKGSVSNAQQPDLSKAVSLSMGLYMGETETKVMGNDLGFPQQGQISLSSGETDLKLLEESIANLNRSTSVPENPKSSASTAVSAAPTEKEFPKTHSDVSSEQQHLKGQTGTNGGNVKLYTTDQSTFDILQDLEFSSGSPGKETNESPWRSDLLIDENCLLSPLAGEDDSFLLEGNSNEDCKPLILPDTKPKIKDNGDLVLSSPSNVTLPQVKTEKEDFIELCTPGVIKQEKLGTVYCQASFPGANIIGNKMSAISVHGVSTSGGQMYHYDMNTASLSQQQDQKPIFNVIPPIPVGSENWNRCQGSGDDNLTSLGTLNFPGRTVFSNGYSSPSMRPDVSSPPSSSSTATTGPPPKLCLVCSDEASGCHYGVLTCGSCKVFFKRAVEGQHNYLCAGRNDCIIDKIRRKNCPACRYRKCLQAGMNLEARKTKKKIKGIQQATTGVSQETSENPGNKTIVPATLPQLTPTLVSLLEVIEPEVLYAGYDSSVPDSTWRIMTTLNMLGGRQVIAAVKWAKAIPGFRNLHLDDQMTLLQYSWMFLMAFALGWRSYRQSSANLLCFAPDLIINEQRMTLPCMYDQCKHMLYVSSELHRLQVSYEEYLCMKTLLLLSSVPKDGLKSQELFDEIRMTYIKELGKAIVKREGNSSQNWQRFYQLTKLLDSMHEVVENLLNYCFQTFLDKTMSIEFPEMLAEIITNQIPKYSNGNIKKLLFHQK
Thyroid hormone receptor beta (Homo sapiens), sequence (P10828 whole entry, looked up): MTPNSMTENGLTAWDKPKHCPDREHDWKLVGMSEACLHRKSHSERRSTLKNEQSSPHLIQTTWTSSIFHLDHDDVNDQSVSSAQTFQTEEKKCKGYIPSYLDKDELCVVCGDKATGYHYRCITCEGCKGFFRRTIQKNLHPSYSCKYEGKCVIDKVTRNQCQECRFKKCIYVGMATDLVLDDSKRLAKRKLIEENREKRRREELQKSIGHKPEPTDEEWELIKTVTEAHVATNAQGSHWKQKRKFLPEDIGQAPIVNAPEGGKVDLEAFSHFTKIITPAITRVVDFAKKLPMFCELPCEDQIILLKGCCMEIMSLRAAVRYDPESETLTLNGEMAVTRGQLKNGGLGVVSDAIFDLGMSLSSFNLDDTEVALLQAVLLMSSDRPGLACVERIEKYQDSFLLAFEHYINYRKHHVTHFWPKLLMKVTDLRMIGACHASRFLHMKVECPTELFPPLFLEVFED
Peroxisome proliferator-activated receptor gamma (Homo sapiens), sequence (P37231 whole entry, looked up): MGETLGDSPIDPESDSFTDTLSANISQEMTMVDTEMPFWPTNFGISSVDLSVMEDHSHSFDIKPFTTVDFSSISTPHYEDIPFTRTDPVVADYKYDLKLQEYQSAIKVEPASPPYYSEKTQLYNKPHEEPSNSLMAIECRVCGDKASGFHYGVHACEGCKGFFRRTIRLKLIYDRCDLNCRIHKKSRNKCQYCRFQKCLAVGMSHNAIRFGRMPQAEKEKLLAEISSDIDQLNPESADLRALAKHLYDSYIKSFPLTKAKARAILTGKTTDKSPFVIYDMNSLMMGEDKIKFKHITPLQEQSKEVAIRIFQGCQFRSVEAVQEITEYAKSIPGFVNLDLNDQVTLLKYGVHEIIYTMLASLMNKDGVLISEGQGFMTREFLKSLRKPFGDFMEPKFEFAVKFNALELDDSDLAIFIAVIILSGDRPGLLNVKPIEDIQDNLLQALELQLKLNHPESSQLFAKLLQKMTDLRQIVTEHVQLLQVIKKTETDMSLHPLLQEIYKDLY

c1cc(-c2ccncc2)ccn1
inactive: activation [1] -9.26% | outcome [2] | activity change % (negative = inhibition) [3] -17.5% | activation [4] -5.33%

OCCOCCOCCOCCO
inactive: activation [1] -2.94% | Potency [5] | Potency [6] | activation [4] 0.49%

C=CCCCCCCCCC=O
inactive: activation [1] 4.91% | Potency [7] | Potency [5] | outcome [2] | activity change % (negative = inhibition) [3] 19.2% | activation [4] 3.83%
